Source: PubChem BioAssay (National Center for Advancing Translational Sciences (NCATS))
Most compounds without a hit are left out; they make up all but 1.5% or so of the library.
Six1-Eya2 blk: inhibitors of human Six1/Eya2 interaction. AlphaScreen GST-Six1/His-Eya2 binding, biochemical; active compounds read low. Q15475+O00167. hit rate 0.56% among 360,000. AID 651725. activity change, % (concentration not given with the values); in the data active = activity change below about -65%; inconclusive = mostly about -30% to -63%; also: % is scaled to controls: 0 for no effect and ±100 for the full control effect
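Homogeneous AlphaScreen proximity assay pairing GST-Six1 with His-tagged Eya2 (added as 5X mix: 250 nM and 500 nM) in 50 mM Tris pH 8.0, 300 mM NaCl, 1 mM TCEP. Glutathione donor and nickel acceptor beads; 1 h, 37 °C, dark.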
CtBP-E1A blk: CtBP/E1A binding inhibition; AlphaScreen GST-E1A/His-CtBP binding, 1536-well; active compounds read low; activity change, % (no concentration beside the values); hit rate 0.49% among 340,000; AID 651724; in the data active = activity change below about -65%; inconclusive = mostly about -30% to -63%; also: % is scaled to controls: 0 for no effect and ±100 for the full control effect
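In 5 uL wells, 23 nL compound meets equimolar GST-E1A and His-CtBP (5X stock 125 nM each) for 2 h, 37 °C. Beads (5X, 50 ug/mL) then 1 h, 37 °C, dark.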
Eya2 inh: inhibitors of human Eya2 phosphatase activity; AID 488837; O00167; Potency, µM (highest dose often 76.9 µM), for inactives: at the highest dose activity, negative = inhibition, most hits filed as inhibitors; recombinant Eya2, OMFP fluorescence dephosphorylation (OMFP is methylfluorescein phosphate); hit rate 0.006% among 330,000; also: potency is read from the fitted curve at half-maximal effect; % is scaled to controls: 0 for no effect and ±100 for the full control effect
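Eya2 (0.2 uM) preincubated 10 min at ambient with compound, then OMFP substrate added at 50 uM; 10 min reaction in 50 mM HEPES pH 7.5, 50 mM NaCl, 5 uM MgCl2, 0.05% BSA, 1 mM DTT. Fluorescence read at Ex 485/Em 525 nm.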
GALK inh: blocks human galactokinase activity | P51570 | Purified GALK, Kinase-Glo residual ATP luminescence | Potency, µM (series often up to 57.5 µM), inactives show at the top dose activity change, negative = inhibition, actives largely listed as inhibitors | hit rate 0.007% among 270,000; also: potency is read from the fitted curve at half-maximal effect; % is scaled to controls: 0 for no effect and ±100 for the full control effect
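GALK at 5 nM final was combined with compound, 35 uM ATP and 100 uM galactose in HEPES pH8.0 with MgCl2 and DTT. The reaction ran one hour at room temperature before luminescent ATP detection.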
TrxR1 inh-1: blocks rat thioredoxin reductase 1. hit rate 1% among 390,000. Potency, µM (top dose mostly 114 µM), inactives show at the top dose activity change, negative = inhibition, hits mostly inhibitors. O89049. recombinant rTrxR1, NADPH fluorescence consumption, selenite substrate; also: potency is read from the fitted curve at half-maximal effect; % is scaled to controls: 0 for no effect and ±100 for the full control effect; nearly all actives have a fitted effect of over 65% in size
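Rat TrxR1 (90 nM in the dispensed reagent) was pre-reduced with 400 uM NADPH for 5 min at room temperature, then incubated with compound for 15 min. After 400 uM selenite was added, NADPH fluorescence (Ex 340/Em 450 nm) was followed for 8 min.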
TrxR1 substrate: substrates of rat thioredoxin reductase 1; Potency, µM (titrated, usually from 114 µM), inactives show at the highest dose activity change, negative = substrate turnover; hit rate 0.01% among 390,000; O89049; purified TrxR1 substrate turnover, NADPH consumption readout; also: potency is read from the fitted curve at half-maximal effect; % is scaled to controls: 0 for no effect and ±100 for the full control effect; nearly all actives have a fitted effect of over 50% in size
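Rat TrxR1, dispensed at 90 nM, was prereduced with 400 uM NADPH (final) for 5 min at ~22 deg C, then incubated with compound 15 min before 400 uM selenite. A first-read NADPH fluorescence drop versus no-compound background flagged substrates.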
GR counterassay: glutathione reductase inhibition, TrxR1 selectivity check; shares compounds with TrxR1 inh-1; purified GR, DTNB reduction absorbance 405 nm kinetic; activity change, negative = inhibition, % at 57.1 µM; 55 tested, under 10 active; AID 652020
Target sequence (P00390 whole entry, looked up): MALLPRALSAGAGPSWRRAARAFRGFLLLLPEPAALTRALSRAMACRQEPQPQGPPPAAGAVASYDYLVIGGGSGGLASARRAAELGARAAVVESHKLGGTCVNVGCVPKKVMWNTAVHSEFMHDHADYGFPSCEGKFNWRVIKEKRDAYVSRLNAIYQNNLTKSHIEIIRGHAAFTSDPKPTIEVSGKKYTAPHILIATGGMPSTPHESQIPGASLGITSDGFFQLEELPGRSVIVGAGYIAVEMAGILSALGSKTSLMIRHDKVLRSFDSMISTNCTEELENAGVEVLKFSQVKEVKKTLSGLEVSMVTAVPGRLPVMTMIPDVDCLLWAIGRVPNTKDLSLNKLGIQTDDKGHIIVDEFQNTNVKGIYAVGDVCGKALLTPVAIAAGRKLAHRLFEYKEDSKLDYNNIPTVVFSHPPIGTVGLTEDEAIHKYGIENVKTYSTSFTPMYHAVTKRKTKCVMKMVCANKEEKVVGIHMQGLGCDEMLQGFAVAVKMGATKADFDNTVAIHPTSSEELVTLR
TrxR1 inh-2: validation of rat thioredoxin reductase 1 inhibitors; shares compounds with TrxR1 inh-1; Potency, µM, hits mostly inhibitors; recombinant TrxR1, NADPH fluorescence consumption, selenite substrate; hit rate 50% among 55; AID 652023
TrxR1 insulin: TrxR1 inhibition in insulin mechanism assay; shares compounds with TrxR1 inh-1; AID 652037; TrxR1 Trx-coupled insulin reduction, NADPH absorbance 340 nm; Potency, µM; hit rate 20% among 55;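 active = compounds with a measured potency under 100 micromolar; inconclusive = filed, but no rule given; inactive = potency at or above that, or unmeasurable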
TrxR1 inh-3: rat thioredoxin reductase 1 inhibition, DTNB assay | purified TrxR1, DTNB reduction, A412 | AID 652256 | Potency, µM | shares compounds with TrxR1 inh-1 | hit rate 90% among 55;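 active = a half-inhibiting concentration could be measured and was below 100 µM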
The depositor's hits bear a star; i = inactive; ? = inconclusive; . = not tested or not shown; ! = not confirmed by another sample; [ ] = dose if it differs, or a comment. Unless noted, calls follow the shape of the dose curve; as a rule, active = well fitted curve in the direction sought with a large enough effect; inconclusive = small, poorly fitted or top-dose-only effect, or another doubt; inactive = no such curve, though single readings can be large; an effect the other way counts as inactive or inconclusive.

SMILES	Six1-Eya2 blk	CtBP-E1A blk	Eya2 inh	GALK inh	TrxR1 inh-1	TrxR1 substrate	GR counterassay	TrxR1 inh-2	TrxR1 insulin	TrxR1 inh-3
COc1cc(Cl)c(C)cc1NC(=O)c1cnn(-c2ccc(C)cc2)c1-n1cccc1	.	.	.	.	29%	-1%	.	.	.	.
COc1cc(CN2CCCCC2C(=O)Nc2ccc(Oc3ccccc3)nc2)ccc1O (stereo not given)	-6	1	10%	-5%	13µM*	1%	6	?	i	0.14µM*
COC(=O)c1ccccc1S(=O)(=O)N(Cc1ccco1)Cc1cc2cc(OC)ccc2[nH]c1=O	-8	-3	10%	1%	10µM*	24%	0	6*	i	7.4µM*
CCc1c(C(C)S(=O)(=O)c2ccccc2)[nH]c(=O)n1CC (stereo not given)	2	7	-1%	3%	1.8µM*	-16%[57.1 µM]	-13	2.4*	4µM*	0.045µM*
CCC(C)(C)n1nnnc1C(c1ccc(O)cc1)N1CCc2ccccc2C1 (stereo not given)	1	-7	2%	5%	16µM*	7%[57.1 µM]	-21	7.5*	i	0.24µM*
COc1cc2c(=O)n(Cc3ccccc3)c(=O)n(CC(=O)Nc3cc(C(F)(F)F)ccc3Cl)c2cc1OC	.	.	.	.	1%	2%	.	.	.	.
CCCCN(CCCC)C(=O)c1cc2c(=O)n3ccccc3nc2s1	.	.	.	.	-6%	114%	.	.	.	.
Cc1ccc2[nH]c(=O)c(CN(CCCN3CCOCC3)Cc3nnnn3C3CCCC3)cc2c1	0	0	0%	8%	20µM*	9%	?	?	3µM*	5.4µM*
Cc1cccc(C(=O)Nc2nnc(S(=O)(=O)N(C)Cc3ccco3)s2)c1	-3	0	0%	-5%	45µM*!	0%	-3	?	?	49µM*
COc1ccc([N+](=O)[O-])c(S(=O)(=O)c2ccc(Cl)cc2)n1	-5	8	-28%	-2%	0.5µM*	-8%	-20	0.13*	26µM*	0.041µM*
CC(C)(C)n1ncc2c(=O)n(Cc3cccc(F)c3)cnc21	.	.	.	.	8%	-2%	.	.	.	.
O=C(OCc1cc(=O)n2nc(C3CCCCC3)sc2n1)c1ccc(F)cc1	.	.	.	.	17%[57.1 µM]	8%[57.1 µM]	.	.	.	.
Cc1ccc(OCC(=O)Nc2cc(-c3cccc(C)c3)nn2-c2ccccc2)cc1	.	.	.	.	29%[57.1 µM]	1%[57.1 µM]	.	.	.	.
Cc1cccc(N(CC(=O)Nc2ccc(Br)cc2)S(C)(=O)=O)c1C	.	.	.	.	11%[57.1 µM]	1%[57.1 µM]	.	.	.	.
COc1cc2ccccc2cc1C(=O)Nc1cccc(-c2nc3cc(C)c(C)cc3o2)c1	.	.	.	.	36%	15%	.	.	.	.
O=c1ccc2cc(O)c(O)cc2o1	-17	-6	0%	.	51%	332%	.	.	.	.
